{"source": "PubChem BioAssay AID2549", "about": "(National Center for Advancing Translational Sciences (NCATS), 2010)", "note": "“And” between values parts separate entries of the source, which are not always exact repeats. Equal entries are not always repeated. The whole screen tested about 240,000 compounds, of which about 1,300 (0.54%) were called active. Not shown: some 1% with an inconclusive outcome. Calls follow the shape of the dose curve; as a rule, active = well fitted inhibition curve with a large enough effect; inconclusive = small, poorly fitted or top-dose-only effect; inactive = flat fitted curve, though single readings scatter. Shown is part of a subset that was picked to be rich in actives. Some structures have more than one record in an assay (separate samples or runs), and their calls can disagree. Where a SMILES comes first, the peptide text is derived from it. Bridges are numbered along the chain shown (N, C = ends). Potency is read from the fitted curve at half-maximal effect.", "data": [{"biological_target": "ATP-dependent DNA helicase Q1 (Homo sapiens) (UniProt P46063)", "sequence (P46063 whole entry, looked up)": "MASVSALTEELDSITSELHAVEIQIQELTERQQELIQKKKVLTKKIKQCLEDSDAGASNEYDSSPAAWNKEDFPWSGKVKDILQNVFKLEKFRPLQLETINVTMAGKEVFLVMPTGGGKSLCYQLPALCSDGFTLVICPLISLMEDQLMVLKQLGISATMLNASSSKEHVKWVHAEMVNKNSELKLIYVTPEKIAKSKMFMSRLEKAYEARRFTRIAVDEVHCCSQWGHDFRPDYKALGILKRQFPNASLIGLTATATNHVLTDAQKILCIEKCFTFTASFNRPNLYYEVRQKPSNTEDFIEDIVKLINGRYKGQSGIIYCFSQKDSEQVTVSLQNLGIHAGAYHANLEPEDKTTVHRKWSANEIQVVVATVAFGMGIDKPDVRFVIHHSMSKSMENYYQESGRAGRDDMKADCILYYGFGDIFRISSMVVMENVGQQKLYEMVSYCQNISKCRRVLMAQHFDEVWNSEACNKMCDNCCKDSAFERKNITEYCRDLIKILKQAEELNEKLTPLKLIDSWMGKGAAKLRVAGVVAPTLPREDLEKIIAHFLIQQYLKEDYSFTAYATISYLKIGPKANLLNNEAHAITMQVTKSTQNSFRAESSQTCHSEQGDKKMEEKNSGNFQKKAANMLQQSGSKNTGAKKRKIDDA", "test": "qHTS Assay for Inhibitors of RecQ-Like Dna Helicase 1 (RECQ1); also: nearly all actives have a fitted effect of over 30% in size;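 as to activity, negative = inhibition: plate controls were vehicle for no effect and no enzyme for full effect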", "details": "RECQ1 DNA unwinding, red fluorescence kinetic read; series mostly up to 57.3 µM; activity, negative = inhibition: at the top concentration", "outline": "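RECQ1T1 50 nM; forked duplex (20 bp + 30-nt ss tails) 200 nM, ATP 2 mM final; pH 8.0, 2 mM MgCl2, 2.5 ug/ml poly(dI-dC); 15 min compound preincubation; discontinuous kinetic read over 2 h at RT.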", "values": [{"smiles": "CC(=O)Nc1ccc(Nc2c3ccccc3nc3ccccc23)cc1", "Potency": "14.1 µM (active)"}, {"smiles": "CCCCc1nn(-c2ccccc2C(F)(F)F)c(=O)n1Cc1ccc(-c2ccccc2S(=O)(=O)NC(=O)c2sccc2C)cc1", "activity, negative = inhibition": "-28.1% (inactive)"}, {"smiles": "CCOC(=O)COc1cc(O)c2c(=O)cc(-c3ccccc3)oc2c1", "activity, negative = inhibition": "-4.89% (inactive)"}, {"smiles": "C[C@@H](O)[C@@H]1NC(=O)[C@H](CCCCN)NC(=O)[C@H](Cc2c[nH]c3ccccc23)NC(=O)[C@H](Cc2ccccc2)NC(=O)[C@H](Cc2ccccc2)NC(=O)[C@H](CC(N)=O)NC(=O)[C@H](CCCCN)NC(=O)[C@@H](NC(=O)[C@@H]2CCCN2)CSSC[C@@H](C(=O)N[C@@H](CCCCN)C(=O)O)NC(=O)[C@H](CO)NC(=O)[C@H](CO)NC(=O)[C@H](Cc2ccccc2)NC1=O", "note": "(H-PCKNFFWKTFSSCK-OH; disulfide 2-13)", "activity, negative = inhibition": "-3.25% (inactive)"}, {"smiles": "O=C(NCc1ccccn1)c1cc(-c2ccccc2Cl)on1", "Potency": "inactive"}, {"smiles": "O=C(Nc1ccc2nccnc2c1)c1ccco1", "outcome": "inactive"}, {"smiles": "N#Cc1ccccc1CN1C(=O)S/C(=C/c2cccn2-c2cccc(C(=O)O)c2)C1=O", "Potency": "28.2 µM (active)"}, {"smiles": "O=[N+]([O-])c1ccc(C=Nc2ccc(Cl)cc2Cl)s1", "Potency": "25.1 µM (active)"}, {"smiles": "Cc1cc2nc3c(=O)n(Cc4ccccc4)c(=O)[nH]c3nc2cc1N", "activity, negative = inhibition": "-6.41% (inactive)"}, {"smiles": "CC(=O)OC1C([N+]2(C)CCCCC2)C[C@H]2C3CC[C@H]4C[C@H](OC(C)=O)C([N+]5(C)CCCCC5)CC4(C)C3CCC12C", "note": "(some centres not stated)", "activity, negative = inhibition": "44.6% (inactive)"}, {"smiles": "CCOCCOC(=O)C(C)Oc1ccc(Oc2ncc(C(F)(F)F)cc2Cl)cc1", "note": "(configuration not stated)", "outcome": "inactive"}, {"smiles": "COCCNC(=O)/C(C#N)=C/c1cccc(OCc2ccccc2)c1", "activity, negative = inhibition": "-4.31% (inactive)"}, {"smiles": "O=C(NCc1ccccn1)c1ccc2nc(-c3ccco3)c(-c3ccco3)nc2c1", "Potency": "15.8 µM (active)"}, {"smiles": "COc1ccc(C2=Nn3c(nnc3-c3ccccc3O)SC2)cc1", "activity, negative = inhibition": "-2.95% (inactive)"}, {"smiles": "Cc1c(-c2cccc(Cl)c2)nc2ccccc2c1C(=O)OCC(=O)N(C)C1CCS(=O)(=O)C1", "note": "(configuration not stated)", "activity, negative = inhibition": "-13% (inactive)"}, {"smiles": "O=C1c2cccnc2C(=O)N1Cc1cccs1", "activity, negative = inhibition": "-1.48% (inactive)"}, {"smiles": "Cc1nnnn1/C(=C\\c1ccccc1)C(=O)OCC(=O)N1CC2(C)CC1CC(C)(C)C2", "note": "(configuration not stated)", "activity, negative = inhibition": "4.69% (inactive)"}, {"smiles": "Clc1ccccc1CSc1nnc(-c2ccco2)c(-c2ccco2)n1", "Potency": "35.5 µM (active)"}, {"smiles": "O=c1cc(-c2ccc(O)c(O)c2)oc2cccc(O)c12", "Potency": "25.1 µM (active)"}, {"smiles": "CC(C)(C)[C@H]1C=C(C(=O)NCc2ccccc2)O[C@@H](OCc2ccc(CO)cc2)C1", "outcome": "inactive"}, {"smiles": "O=C(CCCN1C(=O)/C(=C/c2ccco2)SC1=S)Nc1ccccc1", "Potency": "inactive"}, {"smiles": "O=C(N/N=C/c1c(Cl)[nH]c2ccccc12)c1sc2ccccc2c1Cl", "activity, negative = inhibition": "-7.76% (inactive)"}, {"smiles": "CCOc1ccc(/C=C2\\SC(=S)N(NC(=O)c3ccncc3)C2=O)cc1OC", "activity, negative = inhibition": "-4.45% (inactive)"}, {"smiles": "Cc1cccc(-c2cc(=O)c3cc(C)ccc3o2)c1", "activity, negative = inhibition": "-3.41% (inactive)"}, {"smiles": "O=C(N/N=C/c1ccccn1)c1cccnc1", "activity, negative = inhibition": "6.97% (inactive)"}, {"smiles": "COc1c(O)cc2oc(-c3ccc(O)c(O)c3)cc(=O)c2c1O", "Potency": "11.2 µM (active) and 8.91 µM (active)"}, {"smiles": "COc1ccc(CCCOC(Cn2ccnc2)c2ccc(OC)cc2)cc1", "note": "(configuration not stated)", "outcome": "inactive"}, {"smiles": "CC(C)(C)c1cc(C(=O)N/N=C/c2ccc([N+](=O)[O-])s2)n[nH]1", "Potency": "inactive"}, {"smiles": "C=C1CCN(Cc2ccc(OC)cc2)S(=O)(=O)c2ccccc21", "activity, negative = inhibition": "-11.7% (inactive)"}, {"smiles": "COc1ccc(OC)c(C(=O)c2ccc(C(=O)N3CCN(Cc4csc(C)n4)CC3)cc2)c1", "outcome": "inactive"}, {"smiles": "N#C/C(=C\\c1ccc(O)c(O)c1)C(=O)NCc1ccccc1", "Potency": "inactive and 31.6 µM (active)"}, {"smiles": "C=CCn1c(=S)[nH]c2scc(-c3ccco3)c2c1=O", "Potency": "31.6 µM (active)"}, {"smiles": "O=C1N/C(=C/c2cccn2-c2ccccc2)C(=O)N1c1cccc(Cl)c1", "activity, negative = inhibition": "-3.29% (inactive)"}, {"smiles": "COc1ccccc1NC(=S)N1CCN(C(c2ccccc2)c2ccccc2)CC1", "activity, negative = inhibition": "-5.7% (inactive)"}, {"smiles": "CC(=O)c1ccc(S(=O)(=O)N2CCN(C(=O)/C=C/c3ccc4ccccc4n3)CC2)cc1", "Potency": "25.1 µM (active)"}, {"smiles": "NCCCCC(N)C(=O)O", "note": "(configuration not stated)", "outcome": "inactive"}, {"smiles": "C=C1/C(=C\\C=C2\\CCCC3(C)C2CCC3C(C)/C=C/C(O)C2CC2)CC(O)CC1O", "note": "(configuration not stated)", "activity, negative = inhibition": "-13% (inactive)"}, {"smiles": "O=c1cc(-c2ccc(O)cc2)oc2c(-c3cc(-c4cc(=O)c5c(O)cc(O)cc5o4)ccc3O)c(O)ccc12", "activity, negative = inhibition": "-15.9% (inactive)"}, {"smiles": "COC(=O)c1ccc(C(NC(=O)OCc2ccccc2)/C(F)=C/[C@@H](C)C(=O)O)cc1", "note": "(some centres not stated)", "activity, negative = inhibition": "12.5% (inactive)"}, {"smiles": "Oc1ccc(N=Cc2c(O)ccc3ccccc23)cc1", "activity, negative = inhibition": "-11.2% (inactive)"}, {"smiles": "COc1ccc(Cl)cc1NC(=O)Cn1nc(-c2ccc(C)cc2)n(C)c1=S", "outcome": "inactive"}, {"smiles": "c1ccc(C2CNCc3c2ccc2ccccc32)cc1", "note": "(configuration not stated)", "outcome": "inactive"}, {"smiles": "C[C@@H]1O[C@@H](OC[C@H]2O[C@@H](Oc3cc(O)c4c(c3)O[C@H](c3ccc(O)c(O)c3)CC4=O)[C@H](O)[C@@H](O)[C@@H]2O)[C@H](O)[C@H](O)[C@H]1O", "outcome": "inactive"}, {"smiles": "O=C(O)c1ccc(/C=C2/SC(=S)N(c3cccc(C(F)(F)F)c3)C2=O)cc1", "outcome": "inactive"}, {"smiles": "CNC(=O)[C@]1(C(F)(F)F)C[C@H](CCc2ccccc2)CCCO1", "outcome": "inactive"}, {"smiles": "O=C1c2ccccc2C(=O)N1Cc1cc(-c2ccccc2Cl)no1", "Potency": "31.6 µM (active)"}, {"smiles": "CCCN1CCC(=O)N(C(CSc2ccc(OC)cc2)Cc2ccccc2)CC1", "note": "(configuration not stated)", "activity, negative = inhibition": "-7.69% (inactive)"}]}]}
